# Source: article PMC7862700, “An all-to-all approach to the identification of sequence-specific readers for epigenetic DNA modifications on cytosine”
# Legend:
# Assay in all cases: DAPPL (digital affinity profiling via proximity ligation, sequencing); 10 mM Tris-HCl pH 7.5, 50 mM NaCl, 1 mM DTT, 4% glycerol, room temperature, 30 min; GST-TFs on glutathione beads, 16-mer random dsDNA library, 0.1% formaldehyde crosslink after washing; high values mean tight binding
# FEV = target: T1, FEV (Homo sapiens, UniProt Q99581 1-238); conditions: protein: recombinant; tags: N-terminal GST; dsDNA, one strand shown
# T1 sequence: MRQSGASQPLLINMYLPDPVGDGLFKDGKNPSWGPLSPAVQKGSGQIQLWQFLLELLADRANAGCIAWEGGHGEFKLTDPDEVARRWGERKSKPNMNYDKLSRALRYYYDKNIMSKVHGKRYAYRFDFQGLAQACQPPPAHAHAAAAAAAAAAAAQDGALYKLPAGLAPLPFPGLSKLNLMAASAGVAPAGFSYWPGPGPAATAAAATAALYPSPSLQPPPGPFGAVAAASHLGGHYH
# In short: (§1)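 The binding signal reported is, for every hexamer, its read frequency for a factor over its read frequency for the tag-only sample. Reads came from pools of yeast-expressed, GST-fused human transcription factors on glutathione beads, barcoded with DNA and mixed with that sample, which were incubated with 200 nmole of a random double-stranded 16-mer DNA library in Tris/NaCl/DTT/glycerol buffer at room temperature for 30 min. After washing, the pools were crosslinked with 0.1% formaldehyde, proximity-ligated with BsaI/T4 ligase for 1 h at 37 °C, PCR-amplified and sequenced on an Illumina NextSeq500.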
# ETV5 = ETV5 (Homo sapiens, UniProt P41161 1-510); conditions: protein: recombinant; tags: N-terminal GST; dsDNA, one strand shown
# In short: as §1
# HSF1 = HSF1 (Homo sapiens, UniProt Q00613 1-529); conditions: protein: recombinant; tags: N-terminal GST; chain copies: 3; dsDNA, one strand shown
# In short: as §1
# SPIC = target: T2, SPIC (Homo sapiens, UniProt Q8N5J4 1-248); conditions: protein: recombinant; tags: N-terminal GST; dsDNA, one strand shown
# T2 sequence: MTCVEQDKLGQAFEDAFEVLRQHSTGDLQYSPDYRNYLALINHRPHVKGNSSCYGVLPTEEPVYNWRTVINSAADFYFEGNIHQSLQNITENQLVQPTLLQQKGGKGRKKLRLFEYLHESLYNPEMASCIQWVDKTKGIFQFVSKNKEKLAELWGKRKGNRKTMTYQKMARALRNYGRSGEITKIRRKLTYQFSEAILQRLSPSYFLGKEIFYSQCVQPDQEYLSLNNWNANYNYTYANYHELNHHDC
# In short: as §1
# ELF4 = ELF4 (Homo sapiens, UniProt Q99607 1-663); conditions: protein: recombinant; tags: N-terminal GST; dsDNA, one strand shown
# In short: as §1
# ELK4 = target: T3, ELK4 (Homo sapiens, UniProt P28324-2 1-405); conditions: protein: recombinant; tags: N-terminal GST; dsDNA, one strand shown
# T3 sequence: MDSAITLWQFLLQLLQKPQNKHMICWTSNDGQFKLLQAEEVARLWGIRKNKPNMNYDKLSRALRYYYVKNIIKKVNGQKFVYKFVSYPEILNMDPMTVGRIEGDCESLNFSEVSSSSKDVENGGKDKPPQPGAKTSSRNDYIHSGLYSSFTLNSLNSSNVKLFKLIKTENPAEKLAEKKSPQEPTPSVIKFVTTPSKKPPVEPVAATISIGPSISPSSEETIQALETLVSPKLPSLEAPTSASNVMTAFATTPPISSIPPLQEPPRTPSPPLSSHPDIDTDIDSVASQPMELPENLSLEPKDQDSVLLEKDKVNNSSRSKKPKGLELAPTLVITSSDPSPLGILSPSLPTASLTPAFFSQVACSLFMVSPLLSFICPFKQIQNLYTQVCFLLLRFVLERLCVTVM
# In short: as §1
# ETV2 = target: T4, ETV2 (Homo sapiens, UniProt O00321 1-342); conditions: protein: recombinant; tags: N-terminal GST; dsDNA, one strand shown
# T4 sequence: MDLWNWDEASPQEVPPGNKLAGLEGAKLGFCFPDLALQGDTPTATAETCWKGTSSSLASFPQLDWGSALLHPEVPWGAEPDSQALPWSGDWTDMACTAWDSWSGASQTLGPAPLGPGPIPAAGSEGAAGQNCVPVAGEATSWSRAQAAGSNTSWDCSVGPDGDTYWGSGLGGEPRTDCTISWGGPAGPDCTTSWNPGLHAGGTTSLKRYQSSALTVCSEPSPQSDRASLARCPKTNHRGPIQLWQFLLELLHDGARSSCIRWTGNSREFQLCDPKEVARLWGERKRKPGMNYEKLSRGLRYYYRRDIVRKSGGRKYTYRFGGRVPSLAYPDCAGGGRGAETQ
# In short: as §1
# ELF3 = target: T5, ELF3 (Homo sapiens, UniProt P78545 1-371); conditions: protein: recombinant; tags: N-terminal GST; dsDNA, one strand shown
# T5 sequence: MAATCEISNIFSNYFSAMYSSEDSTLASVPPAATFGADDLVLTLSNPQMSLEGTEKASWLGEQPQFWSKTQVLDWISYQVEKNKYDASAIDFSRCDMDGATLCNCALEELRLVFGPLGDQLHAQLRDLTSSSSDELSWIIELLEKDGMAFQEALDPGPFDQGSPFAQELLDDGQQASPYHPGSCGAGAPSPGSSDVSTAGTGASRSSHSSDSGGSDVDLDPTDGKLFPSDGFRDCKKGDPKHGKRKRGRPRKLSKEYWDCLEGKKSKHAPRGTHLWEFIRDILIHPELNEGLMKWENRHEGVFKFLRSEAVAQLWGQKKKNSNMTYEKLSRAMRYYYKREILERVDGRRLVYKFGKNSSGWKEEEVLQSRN
# In short: as §1
# CRX = CRX (Homo sapiens, UniProt O43186 1-299); conditions: protein: recombinant; tags: N-terminal GST; dsDNA, one strand shown
# In short: as §1
# CRX, sequence (O43186 whole entry): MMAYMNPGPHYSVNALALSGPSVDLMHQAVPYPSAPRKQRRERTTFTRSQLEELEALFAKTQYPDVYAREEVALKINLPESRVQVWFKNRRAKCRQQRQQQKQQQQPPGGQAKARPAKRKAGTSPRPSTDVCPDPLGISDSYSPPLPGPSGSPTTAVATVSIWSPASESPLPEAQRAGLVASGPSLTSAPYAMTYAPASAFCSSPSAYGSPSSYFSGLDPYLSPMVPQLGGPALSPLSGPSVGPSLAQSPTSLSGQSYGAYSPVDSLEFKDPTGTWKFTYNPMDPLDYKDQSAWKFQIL
# ETV5, sequence (P41161 whole entry): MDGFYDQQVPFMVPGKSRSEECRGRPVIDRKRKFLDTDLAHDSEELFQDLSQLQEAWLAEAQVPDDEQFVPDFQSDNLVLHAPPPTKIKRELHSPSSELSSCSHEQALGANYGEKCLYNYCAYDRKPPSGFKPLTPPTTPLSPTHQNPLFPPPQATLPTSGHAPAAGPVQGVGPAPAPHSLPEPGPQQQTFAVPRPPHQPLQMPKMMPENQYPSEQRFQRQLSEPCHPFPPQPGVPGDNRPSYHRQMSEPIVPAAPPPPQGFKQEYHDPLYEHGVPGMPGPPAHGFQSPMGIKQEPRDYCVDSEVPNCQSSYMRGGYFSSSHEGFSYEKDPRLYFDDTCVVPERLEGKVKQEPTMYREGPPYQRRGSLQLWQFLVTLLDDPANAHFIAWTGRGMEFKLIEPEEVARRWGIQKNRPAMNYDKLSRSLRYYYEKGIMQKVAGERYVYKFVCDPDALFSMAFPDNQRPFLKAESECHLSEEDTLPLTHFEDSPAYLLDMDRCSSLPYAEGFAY
# ELF4, sequence (Q99607 whole entry): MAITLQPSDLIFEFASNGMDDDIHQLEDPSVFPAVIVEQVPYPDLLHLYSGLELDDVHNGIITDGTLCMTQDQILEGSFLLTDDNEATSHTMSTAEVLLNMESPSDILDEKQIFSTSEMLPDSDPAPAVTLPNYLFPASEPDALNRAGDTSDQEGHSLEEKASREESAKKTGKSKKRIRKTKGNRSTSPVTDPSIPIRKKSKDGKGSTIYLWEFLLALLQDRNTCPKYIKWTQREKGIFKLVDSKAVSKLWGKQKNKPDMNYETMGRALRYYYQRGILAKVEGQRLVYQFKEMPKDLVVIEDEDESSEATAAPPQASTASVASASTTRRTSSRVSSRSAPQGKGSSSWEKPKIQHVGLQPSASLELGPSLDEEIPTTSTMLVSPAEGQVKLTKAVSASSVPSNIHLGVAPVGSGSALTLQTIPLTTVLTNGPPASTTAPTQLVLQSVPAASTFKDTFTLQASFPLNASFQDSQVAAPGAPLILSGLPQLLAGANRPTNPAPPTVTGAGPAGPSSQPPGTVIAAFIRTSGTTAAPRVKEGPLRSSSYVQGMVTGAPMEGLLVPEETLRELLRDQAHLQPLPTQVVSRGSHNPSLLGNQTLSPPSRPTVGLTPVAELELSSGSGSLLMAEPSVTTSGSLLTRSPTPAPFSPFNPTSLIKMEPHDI
# HSF1, sequence (Q00613 whole entry): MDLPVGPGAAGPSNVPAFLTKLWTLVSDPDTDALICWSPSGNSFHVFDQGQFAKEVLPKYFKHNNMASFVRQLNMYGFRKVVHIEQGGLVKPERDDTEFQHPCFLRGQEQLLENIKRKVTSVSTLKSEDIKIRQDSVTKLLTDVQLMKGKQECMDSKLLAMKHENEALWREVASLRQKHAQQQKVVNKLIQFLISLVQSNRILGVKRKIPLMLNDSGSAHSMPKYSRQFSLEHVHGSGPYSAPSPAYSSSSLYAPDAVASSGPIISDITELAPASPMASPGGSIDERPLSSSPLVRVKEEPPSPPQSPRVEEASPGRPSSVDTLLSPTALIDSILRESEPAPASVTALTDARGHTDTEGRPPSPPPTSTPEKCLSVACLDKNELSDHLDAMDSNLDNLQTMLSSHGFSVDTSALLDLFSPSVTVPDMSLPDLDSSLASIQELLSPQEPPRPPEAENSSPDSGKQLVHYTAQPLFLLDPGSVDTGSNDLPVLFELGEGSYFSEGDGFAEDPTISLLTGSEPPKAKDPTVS
sequence,measurement,setting,value
CCCTTC,binding signal,FEV,"1.47 fold enrichment (6-mer frequency, TF over GST control)"
same,binding signal,ETV5,"1.54 fold enrichment (6-mer frequency, TF over GST control)"
same,binding signal,HSF1,"1.35 fold enrichment (6-mer frequency, TF over GST control)"
same,binding signal,SPIC,"1.19 fold enrichment (6-mer frequency, TF over GST control)"
same,binding signal,ELF4,"1.49 fold enrichment (6-mer frequency, TF over GST control)"
same,binding signal,ELK4,"1.35 fold enrichment (6-mer frequency, TF over GST control)"
same,binding signal,ETV2,"1.33 fold enrichment (6-mer frequency, TF over GST control)"
same,binding signal,ELF3,"1.46 fold enrichment (6-mer frequency, TF over GST control)"
same,binding signal,CRX,"1.05 fold enrichment (6-mer frequency, TF over GST control)"
